The text below walks through data of PMC5540273 (PLoS ONE, 2017).
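Note: KINOMEscan kinase panel screen.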

One test deals with EPHA3. The conditions noted are these: concentration: 1 μM, replicates: in singlicate; n = 1.
Take `Cc1cccc(-c2nc(Nc3cccc(C(N)=O)c3)c3ccccc3n2)n1` [GW876019]: the “%Inh” value is 0%.

Turning to `CC(C)(C)c1ccc(C(=O)Nc2cn3cc(-c4cccnc4)ccc3n2)cc1`, the “%Inh” value amounted to 9%.

In the case of `Clc1cc(Cl)cc(Nc2ccnc(Nc3cc(Cl)cc(Cl)c3)n2)c1` [GSK175726], the “%Inh” value is recorded as 21%. Take `COc1ccc(CNC(=O)NC2CCN(c3ccnc(Nc4cc(OC)c(OC)c(OC)c4)n3)C2)cc1` (stereo not shown) [GSK1379748]: the “%Inh” value came to 0%.

For `Fc1cccc(COc2nnc(-c3ccc4c(c3)CCO4)o2)c1`, the “%Inh” value stood at 0%.

As for `CN1C(=O)C(Nc2ccc(Cl)c(C(=O)O)c2)=C(c2ccc(Cl)cc2)C1=O` [SB-404290], the “%Inh” value came to 18%. Still for that read-out and setting: to `Cn1cncc1-c1ccc2ncnc(Nc3ccc(OCc4ccccc4)cc3)c2c1` [GW320571] belongs 0%.

As for `Nc1ncnc2[nH]c(-c3ccccc3)nc12` [AH5015], the “%Inh” value is recorded as 0%. For `Cc1nnc(-c2ccc3occ(-c4ccc(S(C)=O)cc4)c3c2)[nH]1` (stereo not shown), the “%Inh” value worked out at 0%. Regarding `Fc1cc(Cl)ccc1Nc1ccnc2cc(I)ccc12` [GW551191], the “%Inh” value was 0%. Consider `CC(C)(C)c1ccc(C(=O)Nc2cn3cc(Cl)ccc3n2)cc1`, for which the “%Inh” value came to 65%. Turning to `C[C@@H]1CCCCN1c1cc(-c2ccc3c(N)n[nH]c3c2)nc(N)n1` [GSK2258759], the “%Inh” value is recorded as 7%. On the same count and under the same terms, the figure for `Cc1cccc(-c2nc(Nc3ccc4[nH]ncc4c3)c3ccccc3n2)n1` [GW857175] is 0%; for `Cc1cccc(-c2cc(Nc3ccncc3)c3ccccc3n2)n1` [GSK223675] it is 0%; for `COc1cc2nccc(Nc3ccc(NC(=O)c4ccc(C)cc4)c(O)c3)c2cc1OC.Cl` [GW440132] it is 0%. For `COc1cc(Nc2nccc(N3CCC(NC(=O)Nc4cc(C)ccc4C)C3)n2)cc(OC)c1OC` (stereo not shown) [GSK1379762], the “%Inh” value is listed as 0%. With `CSc1nn2c(=O)cc(N3CCOCC3)nc2n1Cc1cccc(C(F)(F)F)c1C` [GSK2363608], the “%Inh” value stood at 0%. Consider `COC(=O)c1c(-c2ccccc2)c2cc(OC)ccc2c(=O)n1Cc1ccccc1`, for which the “%Inh” value is 9%. In the case of `Cc1c(Cn2ccn3c(=O)cc(N4CCOCC4)nc23)cccc1C(F)(F)F` [GSK2289044], the “%Inh” value is 27%. The same measure, in the same setting: to `Cl.Oc1ccc(-c2nc(-c3ccccc3)[nH]c2-c2ccncc2)cc1` [SB-428218] belongs 0%.

On to `CC1=C(C(=O)Nc2cc3cn[nH]c3cc2F)C(c2ccc(C(F)(F)F)cc2)CC(=O)N1` (stereo not shown) [GSK429286], for which the “%Inh” value is 0%. Still for that read-out and setting: the figure for `CCCc1ccc(S(=O)(=O)NC2CCN(c3ccnc(Nc4ccc(F)cc4)n3)C2)cc1` (stereo not shown) [GSK1379715] is 0%; for `Cc1ccc(NC(=O)Nc2cccc(Cl)c2)cc1-c1ccc(C(=O)Nc2ccncc2)cc1` [GSK1398468] it is 0%; for `O=S(=O)(c1ccc(-c2ccnc3[nH]ccc23)cc1)N1CCCC1` [GSK846226] it is 11%. Regarding `Cn1ccc2ncnc(Oc3ccc(NC(=O)Nc4ccccc4)cc3)c21`, the “%Inh” value worked out at 0%. For the molecule `CCn1c(-c2ccccn2)nc2cnccc21` [SB-736398], the “%Inh” value was 0%. In the case of `CC(=O)Nc1nc2cnc(Nc3cc(NC(=O)c4cccc(CCC#N)c4)ccc3C)nc2s1`, the “%Inh” value turned out to be 0%. Still for that read-out and setting: the figure for `Cc1cccc(-c2nc(C)cc(Nc3ccncc3)n2)n1` [GSK257997] is 0%. `CS(=O)(=O)c1ccc(-c2c(-c3ncn[nH]3)sc(N3CCOCC3)c2C#N)cc1`: the “%Inh” value was determined as 0%. Turning to `O=C(O)COc1ncnc2cc(-c3ccc4[nH]ncc4c3)sc12`, the “%Inh” value is 10%. In the case of `Cc1c(O)cccc1Nc1ccnc2ccc(C(F)(F)F)cc12.Cl` [GW466413], the “%Inh” value was 3%. As to `O=C(Nc1ccc2c(c1)OCO2)NC1CCN(c2ccnc(Nc3ccc(F)cc3)n2)C1` (stereo not shown) [GSK1379724], the “%Inh” value is 0%.

`Cl.c1ccc(-c2n[nH]cc2-c2ccnc(-c3ccc(CN4CCOCC4)cc3)c2)nc1` [GW776245]: the “%Inh” value was 1%. Regarding `Cc1ccc(NC(=O)Nc2cc(C(C)(C)C)nn2-c2ccccc2)cc1` [GSK1014915], the “%Inh” value is 0%.

In another test the test system is EPHA4. The conditions noted are these: concentration: 1 μM, replicates: in singlicate; n = 1.
On to `Cc1cccc(-c2nc(Nc3cccc(C(N)=O)c3)c3ccccc3n2)n1` [GW876019], for which the “%Inh” value is recorded as 10%.

As for `CC(C)(C)c1ccc(C(=O)Nc2cn3cc(-c4cccnc4)ccc3n2)cc1`, the “%Inh” value is recorded as 25%. Still for that read-out and setting: the figure for `Clc1cc(Cl)cc(Nc2ccnc(Nc3cc(Cl)cc(Cl)c3)n2)c1` [GSK175726] is 8%.

With `COc1ccc(CNC(=O)NC2CCN(c3ccnc(Nc4cc(OC)c(OC)c(OC)c4)n3)C2)cc1` (stereo not shown) [GSK1379748], the “%Inh” value turned out to be 3%.

`Fc1cccc(COc2nnc(-c3ccc4c(c3)CCO4)o2)c1`: the “%Inh” value stood at 0%. Take `CN1C(=O)C(Nc2ccc(Cl)c(C(=O)O)c2)=C(c2ccc(Cl)cc2)C1=O` [SB-404290]: the “%Inh” value is recorded as 1%. On to `Cn1cncc1-c1ccc2ncnc(Nc3ccc(OCc4ccccc4)cc3)c2c1` [GW320571], for which the “%Inh” value came to 13%. For `Nc1ncnc2[nH]c(-c3ccccc3)nc12` [AH5015], the “%Inh” value is listed as 23%.

Take `Cc1nnc(-c2ccc3occ(-c4ccc(S(C)=O)cc4)c3c2)[nH]1` (stereo not shown): the “%Inh” value is recorded as 24%. `Fc1cc(Cl)ccc1Nc1ccnc2cc(I)ccc12` [GW551191]: the “%Inh” value turned out to be 13%. Turning to `CC(C)(C)c1ccc(C(=O)Nc2cn3cc(Cl)ccc3n2)cc1`, the “%Inh” value was determined as 0%.

`C[C@@H]1CCCCN1c1cc(-c2ccc3c(N)n[nH]c3c2)nc(N)n1` [GSK2258759]: the “%Inh” value was found to be 2%. Turning to `Cc1cccc(-c2nc(Nc3ccc4[nH]ncc4c3)c3ccccc3n2)n1` [GW857175], the “%Inh” value is reported as 0%. On the same count and under the same terms, to `Cc1cccc(-c2cc(Nc3ccncc3)c3ccccc3n2)n1` [GSK223675] belongs 0%; to `COc1cc2nccc(Nc3ccc(NC(=O)c4ccc(C)cc4)c(O)c3)c2cc1OC.Cl` [GW440132], 0%.

For `COc1cc(Nc2nccc(N3CCC(NC(=O)Nc4cc(C)ccc4C)C3)n2)cc(OC)c1OC` (stereo not shown) [GSK1379762], the “%Inh” value was 26%.

With `COC(=O)c1c(-c2ccccc2)c2cc(OC)ccc2c(=O)n1Cc1ccccc1`, the “%Inh” value was 35%. For `Cc1c(Cn2ccn3c(=O)cc(N4CCOCC4)nc23)cccc1C(F)(F)F` [GSK2289044], the “%Inh” value worked out at 6%.

`Cl.Oc1ccc(-c2nc(-c3ccccc3)[nH]c2-c2ccncc2)cc1` [SB-428218]: the “%Inh” value is 30%. As for `CC1=C(C(=O)Nc2cc3cn[nH]c3cc2F)C(c2ccc(C(F)(F)F)cc2)CC(=O)N1` (stereo not shown) [GSK429286], the “%Inh” value was determined as 4%.

For the molecule `CCCc1ccc(S(=O)(=O)NC2CCN(c3ccnc(Nc4ccc(F)cc4)n3)C2)cc1` (stereo not shown) [GSK1379715], the “%Inh” value is on record as 13%. Same read-out and setting: the figure for `Cc1ccc(NC(=O)Nc2cccc(Cl)c2)cc1-c1ccc(C(=O)Nc2ccncc2)cc1` [GSK1398468] is 18%; for `O=S(=O)(c1ccc(-c2ccnc3[nH]ccc23)cc1)N1CCCC1` [GSK846226] it is 0%; for `Cn1ccc2ncnc(Oc3ccc(NC(=O)Nc4ccccc4)cc3)c21` it is 0%.

Take `CCn1c(-c2ccccn2)nc2cnccc21` [SB-736398]: the “%Inh” value is on record as 23%.

Consider `CC(=O)Nc1nc2cnc(Nc3cc(NC(=O)c4cccc(CCC#N)c4)ccc3C)nc2s1`, for which the “%Inh” value is 16%. As to `Cc1cccc(-c2nc(C)cc(Nc3ccncc3)n2)n1` [GSK257997], the “%Inh” value was found to be 2%.

Take `CS(=O)(=O)c1ccc(-c2c(-c3ncn[nH]3)sc(N3CCOCC3)c2C#N)cc1`: the “%Inh” value is listed as 27%. In the case of `O=C(O)COc1ncnc2cc(-c3ccc4[nH]ncc4c3)sc12`, the “%Inh” value turned out to be 0%. Regarding `Cc1c(O)cccc1Nc1ccnc2ccc(C(F)(F)F)cc12.Cl` [GW466413], the “%Inh” value was 0%. In the case of `O=C(Nc1ccc2c(c1)OCO2)NC1CCN(c2ccnc(Nc3ccc(F)cc3)n2)C1` (stereo not shown) [GSK1379724], the “%Inh” value is listed as 6%. On the same count and under the same terms, the figure for `Cl.c1ccc(-c2n[nH]cc2-c2ccnc(-c3ccc(CN4CCOCC4)cc3)c2)nc1` [GW776245] is 16%. On the same count and under the same terms, to `Cc1ccc(NC(=O)Nc2cc(C(C)(C)C)nn2-c2ccccc2)cc1` [GSK1014915] belongs 24%.
